# Pf apPOL block – Pf-apPOL inhibitors, biochemical, fluorescence. Plasmodium falciparum apicoplast DNA polymerase (apPOL). Recombinant Pf-apPOL, molecular beacon fluorescence, 1.5 h. inhibition, % at 10 µM. AID 1794808, 2022. 210,000 tested, 0.25% active
# mHTT-CaM PPI inh – mutant huntingtin-calmodulin interaction inhibitors – biochemical, AlphaScreen, primary screen. P42858. AlphaScreen His-mHTT/GST-CaM binding, luminescence. inhibition, % at 15 µM. 190,000 tested, 3.6% active. AID 1671202, 2021;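 note: 0% = both proteins with DMSO and 100% = one protein alone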
# An asterisk follows results filed as active; nt = no result given; ! = repeats disagree. The list is not random: actives were taken first. Their share in the collection is about 3.5%. Cut-off read from the data, not from the text of the source: active = inhibition above about 50%; inactive = the rest.
SMILES,Pf apPOL block,mHTT-CaM PPI inh
COc1nn(C)cc1C(=O)Nc1nn(C)c2c1C(c1ccco1)CC(=O)N2 (configuration not stated),-2,-20
COc1ccc(OC)c(Nc2nc(CC(=O)NCc3ccc4c(c3)OCO4)cs2)c1,-4,15
NC(=S)NN=Cc1ccccc1O,39,85*
CN(C)c1ccc(CCCNC(=O)c2cccc(Cl)c2)cc1,1,31
C=CCc1cc(Cl)ccc1OCCN1CCN(C)CC1,-8,2
O=C(CSCCS(=O)(=O)c1ccccc1)NN=Cc1ccsc1,-3,nt
Cc1cccc(-n2cc(C3CCN(C(=O)C4CCCC4)CC3)cn2)c1,-3,-10
Cc1cn2c(CN3CCN(C(=O)C(C)C)CC3)c(-c3ccc(F)cc3)nc2s1,-2,43
CCOC(=O)N1CCN(C(=O)CCc2csc(NC(=O)c3ccc(F)cc3)n2)CC1,-8,-15
COc1ccc(SCC(=O)Nc2nc(-c3cccc([N+](=O)[O-])c3)cs2)cc1,-7,-15
CC(C(=O)Nc1cc(Cl)ccc1C#N)n1nc(-c2ccc(F)cc2)ccc1=O (configuration not stated),-6,-5
O=[N+]([O-])c1cc(C=Nc2c(-c3ccco3)nc3ccccn23)c(Cl)cc1Cl,6,23
C[C@@]12CCC=C[C@H]1[C@H](c1cccc(Br)c1)N(Cc1ccccc1)C2=O,0,21
CCOc1ccccc1CN1CCc2nc(N3CCN(c4ccccc4F)CC3)ncc2C1,4,66*
O=C(Cc1ccc(F)cc1)Nc1nc(-c2ccccn2)cs1,-8,85*
CCn1nc(-c2ccccn2)nc2c(=O)n(C)c(=O)nc1-2,6,84*
CC(=O)C1=C(C)NC(SCC(=O)c2ccc([N+](=O)[O-])cc2)=C(C#N)C1c1ccccc1 (configuration not stated),-4,59*
CSc1nnc2c(n1)OC(c1cccs1)Nc1ccccc1-2 (configuration not stated),-2,6
COc1ccc(C(=O)N2CCC(n3nc(-c4ccsc4)ccc3=O)CC2)cc1,-6,98*
O=[N+]([O-])c1cccc(CN2CCN(C/C=C/c3ccccc3)CC2)c1,-12,51*
COc1ccc(-c2ccc(CN3C(CC(C)C)C(=O)N(Cc4cn(CCC5OCCCO5)nn4)CCS3(=O)=O)cc2)cc1OC (configuration not stated),2,21
O=C(O)C1C2C=CC3(CN(Cc4cccnc4)C(=O)C13)O2 (configuration not stated),3,-6
COCCNC(=O)C1CCN(c2cccc(F)c2)C1=O (configuration not stated),1,-7
CCN(C(=O)Cc1ccc(Br)cc1)c1ccccc1,-8,-18
COc1ccc(C(=O)Nc2c3c(nn2-c2cccc(C)c2C)CSC3)cc1,1,42
SMILES,Pf apPOL block,mHTT-CaM PPI inh
O=C(CN1CCC(c2nc(-c3ccccc3Cl)no2)CC1)NCc1ccc(Cl)cc1,-7,6
COc1ccc(Cl)cc1N(CC(=O)Nc1cccc([N+](=O)[O-])c1)S(C)(=O)=O,-3,3
COc1ccc(OCC(O)CN2CCN(c3ccccn3)CC2)cc1 (configuration not stated),6,-2
Cc1ccc(S(=O)(=O)N2CCC3(CC2)OCCN3S(=O)(=O)c2ccccc2)cc1,2,0
Cc1cccc(NC2(c3ccccc3)OC(=O)c3ccccc32)c1 (configuration not stated),0,2
CCOc1ccc(NC(=O)c2c(NCc3ccccn3)sc3c2CCC3)cc1,-15,59*
COc1ccc(Nc2nc(NCc3ccccn3)nc3[nH]ncc23)cc1,2,0
COc1ccc(C=O)cc1OCc1ccccc1[N+](=O)[O-],94*,1
Cn1c(C(=O)NCCN2CCCC2)cc2c1CCN(Cc1cccc(F)c1)C2,12,79*
Cc1ccc(-n2nc3c(c2NC(=O)c2ccc(F)cc2)CSC3)c(C)c1,57*,28
Cn1cnc2c(-c3cccc(Cl)c3)csc2c1=O,-3,-5
CCC(=O)Nc1cccc(-c2noc(C3CCCN(C(=O)Cc4ccc(F)cc4)C3)n2)c1 (configuration not stated),-5,5
CCCCNc1ncnc2c1c(-c1ccccc1)cn2-c1ccccc1,0,38
O=C(NCc1cccs1)NC1CC(=O)N(c2ccc3c(c2)OCCO3)C1 (configuration not stated),-1,-1
CCOC(=O)c1ccccc1NC(=O)N1CCC2(CC1)Nc1cc(F)ccc1-n1cccc12,-3,50*
CN(C)CCNC(=O)C1CCN(c2nc3ccc(-c4ccsc4)nc3s2)CC1,4,66*
Cc1ccc(-n2cc(-c3ccc4c(c3)OCO4)[nH]c2=O)cc1,1,70*
COc1ccc(N2CC(c3nnc(NC(=O)c4cccc(Cl)c4)o3)CC2=O)cc1 (configuration not stated),-2,56*
Cc1ccc(F)c(NS(=O)(=O)c2cc3n(c2)CCCNC3=O)c1,9,-4
O=C(O)c1ccc(NC(=O)c2cc3ccccc3o2)cc1,-1,0
COc1ccc(S(=O)(=O)N=C2C=CC(=O)c3ccccc32)cc1,-2,98*
CC1(c2ccccc2)CC(C)(C)N2C(=O)C(=O)c3cccc1c32 (configuration not stated),10,80*
COc1cccc(C2CC(c3cccc(Br)c3)Nc3ncnn32)c1OC (configuration not stated),-2,68*
O=C(CCC1CCCN(C(=O)Nc2ccccc2)C1)NCc1cccc(Cl)c1 (configuration not stated),-6,-3
C=CCOc1ccc(/C=C2/C(=O)ON=C2C)cc1OC,-4,87*
SMILES,Pf apPOL block,mHTT-CaM PPI inh
Cc1cccnc1Nc1nc(-c2ccc(O)c(O)c2)cs1,-3,62*
CN(CC(=O)Nc1cccc(Cl)c1)S(=O)(=O)c1ccc2[nH]c3c(c2c1)CCCC3,-1,55*
COC(=O)c1sc2scc(C)c2c1C,64*!,nt
Cc1nc2c(c(Nc3ccc(C(=O)O)cc3)n1)CCC2,-14,-4
Nc1ccc(-c2nc3c(Cl)cc(N)cc3[nH]2)cc1,0,40
COc1ccc(C2/C=C\CN(C(=O)c3ccccc3)[C@@H](Cc3ccccc3)C(=O)N2Cc2ccc(F)cc2)cc1 (some centres not stated),-3,87*
O=C(C1CCN(c2nc3cccnc3s2)CC1)N1CCN(c2ccc(Cl)cc2)CC1,-1,-8
Cc1cc(C)n2nc(SC(C)C(=O)NCc3ccccc3)nc2n1 (configuration not stated),8,25
CCCC(=O)Nc1ccc(Cl)c(Cl)c1,0,-12
COCC(C)NC(=O)c1ccc([N+](=O)[O-])cc1Cl (configuration not stated),109*,1
Cc1cnnn1-c1ccc(C(=O)Nc2cc(Cl)ccc2Cl)cc1,5,-16
COC(=O)c1ccc(C=C2Oc3c(ccc(O)c3CN3CCCC3)C2=O)cc1,-6,13

# Screening results as filed in PubChem BioAssay.
